# Test results: ChEMBL document CHEMBL4513146, “CO-ADD screening of Karazin Kharkiv National University (Ukraine) compounds”
# Results with a measured potency or affinity are listed apart.
# Tests used:
# [1] = tested on: Staphylococcus aureus; settings: Concentration 32 ug.mL-1;; ASSAY_TEST Inhibition of Bacterial Growth; detection method Absorption (OD600); MEDIA CAMHB; plate type 384well; NBS; CORNING #3640; time 18 hr
# [2] = tested on: Escherichia coli; settings: Concentration 32 ug.mL-1;; ASSAY_TEST Inhibition of Bacterial Growth; detection method Absorption (OD600); MEDIA CAMHB; plate type 384well; NBS; CORNING #3640; time 18 hr
SMILES,Inhibition [1] [%],Inhibition [2] [%]
CCC(C)NC(=O)Cn1nc2n(CCC(=O)NC3CCCCC3)c(=O)c3ccccc3n2c1=O (stereo not given),-5.52,-15
CSc1cccc(NC(=O)Cn2nc3c(Oc4cc(C)cc(C)c4)nccn3c2=O)c1,3.38,-5.29
Cc1nnc2c(S(=O)(=O)N(Cc3cccc(Cl)c3)c3ccc(F)c(F)c3)cccn12,3.24,-3.66
Cc1ccc(-n2ccn3c(=O)n(Cc4ccc(Cl)cc4)nc3c2=O)cc1C,0.27,-1.91
CCOC(=O)N1CCN(C(=O)CCc2nnc3c4cc(-c5ccccc5)nn4ccn23)CC1,4.14,-0.18
O=c1c2nnc(-c3ccc([N+](=O)[O-])cc3)n2ccn1-c1ccc(F)c(F)c1,-6.17,-1.2
CCc1ccc(N(Cc2ccc(C)cc2)S(=O)(=O)c2cccn3c(C)nnc23)cc1,16.56,0.51
Cc1cccc(Oc2nccn3c(=O)n(CC(=O)Nc4ccccc4C(F)(F)F)nc23)c1C,14.33,3.1
Cc1nnc2c(S(=O)(=O)N(Cc3ccc(F)cc3)c3ccc(F)c(F)c3)cccn12,15.7,3.7
COc1ccccc1NC(=O)Cn1c(=O)c2nnc(C(C)C)n2c2ccccc21,22.81,-0.08
COC(=O)c1ccc(NC(=O)Cn2nc3c4cc(-c5ccc(F)cc5)nn4ccn3c2=O)cc1,-6.17,3.19
CC(C)CCn1c(=O)c2ccc(C(=O)NC3CCCC3)cc2n2c(=O)n(CC#N)nc12,11.46,0.05
Cc1ccc(C)c(Cn2nc3ccc(-c4ccc(C)c(C)c4)nn3c2=O)c1,6.01,-0.08
CCc1nnc2c(=O)n(CC(=O)Nc3ccc(C(C)C)cc3)c3ccccc3n12,12.36,0.11
COc1ccc(CCNC(=O)Cn2nc3c(N4CCOCC4)nccn3c2=O)cc1OC,21.7,0.1
Cc1ccccc1Oc1nccn2c(=O)n(CC(=O)Nc3ccc(C(C)C)cc3)nc12,-1.76,-10.99
Cc1cccc(NC(=O)CSc2nnc3ccc(C(=O)Nc4cccc(F)c4)cn23)c1,8.5,-1.74
COc1cccc(Oc2nccn3c(=O)n(CC(=O)Nc4ccccc4C(F)(F)F)nc23)c1,13.2,-0.25
COc1cccc(C(=O)Cn2nc3n(CCC(C)C)c(=O)c4sccc4n3c2=O)c1,-4.77,-5.88
Cc1ccc(NC(=O)Cn2nc3c(SC4CCCCC4)nccn3c2=O)cc1,10.51,-0.3
Cc1ccc(-c2cc3c4nnc(SCC(=O)Nc5cccc(Br)c5)n4ccn3n2)cc1,5.15,-4.56
CCOC(=O)c1ccc(NC(=O)Cn2nc3ccc(SC(C)(C)C)nn3c2=O)cc1,-4.89,-11.53
CC(C)CCNC(=O)CSc1nnc2c(=O)n(Cc3ccc(F)cc3)ccn12,8.45,-0.48
Cc1cccc(CN(c2ccc(Cl)cc2)S(=O)(=O)c2cccn3c(C)nnc23)c1,13.75,2.16

SMILES,Inhibition [1] [%],Inhibition [2] [%]
Cc1ccc(-n2ccn3c(SCC(=O)N4CCN(c5ccc(F)cc5)CC4)nnc3c2=O)cc1C,15.71,-2.64
Cc1nnc2c(=O)n(CC(=O)Nc3ccc(F)cc3)c3ccccc3n12,15.51,1.65
Cc1cc2nn(CC(=O)Nc3ccc(F)cc3Cl)c(=O)n2c(Nc2ccccc2C)n1,-3.09,-11.67
COc1ccc(Cn2nc3ccc(-c4ccc(Cl)cc4)nn3c2=O)cc1F,12.92,0.48
CC(C)CCNC(=O)CSc1nnc2c(=O)n(-c3ccc(F)cc3)ccn12,8.18,-2.32
COc1ccc(N(Cc2cccc(C)c2)S(=O)(=O)c2ccc3nnc(C)n3c2)cc1,2.37,-2.14
Cc1ccc(NC(=O)Cn2nc3ccc(SCc4ccc(Cl)cc4)nn3c2=O)c(C)c1,-11.8,-8.79
CCc1cccc(NC(=O)Cn2nc3c(SC4CCCCC4)nccn3c2=O)c1,-3.76,-12.2
O=S(=O)(c1ccc2nncn2c1)N(Cc1ccccc1F)c1cccc(F)c1,-5.69,-18.72
O=C(NCc1ccccc1)c1ccc2nn(CC(=O)N3CCN(c4ccc(F)cc4)CC3)c(=O)n2c1,4.28,-2.47
COc1ccc(N2CCN(C(=O)Cn3nc4c(Sc5cccc(C)c5)nccn4c3=O)CC2)cc1,0.43,-16.62
CCOC(=O)c1ccc(NC(=O)CSc2nnc3c4cc(-c5ccc(OC)cc5)nn4ccn23)cc1,10.14,2.37
COc1ccc(-n2ccn3c(-c4ccc([N+](=O)[O-])cc4)nnc3c2=O)cc1Cl,17.28,1.52
Cc1nc(-c2ccccn2)cc2nn(CC(=O)Nc3ccccc3C(F)(F)F)c(=O)n12,2.98,-9.66
CCOc1ccccc1NC(=O)Cn1c(=O)c2nnc(C(C)C)n2c2ccccc21,15.38,5
Cc1cccc(Sc2nc3ccccc3n3c(=O)n(CC(=O)Nc4c(C)cc(C)cc4C)nc23)c1,8.94,-2.19
CCc1ccc(NC(=O)Cn2nc3c(=O)n(-c4ccc(Br)cc4)ccn3c2=O)cc1,-5.7,-7.12
Cc1ccc(-c2ccc3nnc(CCC(=O)NCc4ccc(C(C)C)cc4)n3n2)cc1C,2.18,-3.19
CCCCn1c(=O)c2sccc2n2c(CCC(=O)Nc3ccc(OC(F)(F)F)cc3)nnc12,0.43,-8.31
Cc1ccccc1Oc1nc2ccccc2n2c(=O)n(CC(=O)NCc3ccc4c(c3)OCO4)nc12,13.3,0.04
CSc1cccc(NC(=O)Cn2nc3ccc(SC(C)(C)C)nn3c2=O)c1,-2.88,1.52
COc1ccc(NC(=O)c2ccc3nn(CC(=O)Nc4ccc5c(c4)OCCO5)c(=O)n3c2)cc1,0.27,-8.29
COc1ccc(NC(=O)Cn2nc3c(Sc4ccccc4)nccn3c2=O)cc1,7.67,-3.96
CCc1nnc2c(=O)n(CC(=O)Nc3ccc(NC(C)=O)cc3)c3ccccc3n12,1.89,-3.04

SMILES,Inhibition [1] [%],Inhibition [2] [%]
COc1cccc(-n2ccn3c(SC(C)C(=O)c4ccc(C)c(C)c4)nnc3c2=O)c1 (stereo not given),13.98,1.22
COc1ccc(-c2cc3c4nn(CC(=O)Nc5ccccc5OC)c(=O)n4ccn3n2)cc1,2.83,-1.9
O=C(CSc1nnc2ccc(C(=O)Nc3cccc(F)c3)cn12)Nc1ccc(F)c(F)c1,8.43,1.09
COc1ccc(N(Cc2ccccc2F)S(=O)(=O)c2ccc3nnc(C)n3c2)cc1,8.97,-7.31
COc1cccc(-n2ccn3c(SCC(=O)Nc4cc(Cl)ccc4OC)nnc3c2=O)c1,8.75,-1.77
Cc1ccc(-c2ccc3nn(Cc4ccc(N5CCCC5=O)cc4)c(=O)n3n2)cc1,5.05,-5.45
O=C(Cn1nc2c(Sc3ccccc3)nccn2c1=O)Nc1ccc2c(c1)OCCO2,-4.66,-0.55
O=C(CSc1nnc2n(CC3CCCO3)c(=O)c3sccc3n12)Nc1ccc(F)cc1Cl (stereo not given),-6.42,-12.15
O=C(Cn1nc2c(Oc3ccccc3)nccn2c1=O)Nc1ccccc1Cl,6.14,-6.19
COc1ccc(Cl)cc1NC(=O)CSc1nnc2c(=O)n(-c3ccccc3)ccn12,7.26,-0.85
Cc1cccc(Oc2nccn3c(=O)n(CC(=O)N4CCN(c5ccc(F)cc5)CC4)nc23)c1C,3.93,-6.71
CCc1nnc2c(SCC(=O)Nc3ccc(Cl)cc3)nc3ccccc3n12,15.07,2.66
Cc1ccc(Cn2c(=O)c3ccccc3n3c(=O)n(CC(=O)Nc4ccc5c(c4)OCCO5)nc23)cc1,6.52,1.04
O=C(Cn1nc2c(SCc3ccc(Cl)cc3)nccn2c1=O)Nc1ccccc1F,4.88,-0.33
COc1ccc(-c2cc3c4nn(CC(=O)Nc5c(C)cccc5C)c(=O)n4ccn3n2)cc1,3.68,-1.14
COc1cccc(CN(c2ccccc2)S(=O)(=O)c2ccc3nncn3c2)c1,6.2,-8.56
CCc1ccccc1NC(=O)Cn1nc2c(Sc3ccc(C)cc3C)nccn2c1=O,1.94,-4.21
Cc1ccc(Cl)cc1N1CCN(C(=O)CCc2nnc3c4cc(-c5ccccc5)nn4ccn23)CC1,1.17,-6.03
COC(=O)c1ccc(NC(=O)Cn2nc3ccc(C(=O)NCc4ccccc4)cn3c2=O)cc1,12.92,-2.38
COc1cccc(NC(=O)Cn2c(=O)c3nnc(C(C)C)n3c3ccccc32)c1,22.3,0.77
O=C(Cn1nc2c(Sc3ccccc3)nccn2c1=O)Nc1ccc(Br)cc1F,5.84,-2.08
COc1ccc(NC(=O)Cn2nc3c(Oc4cccc(OC)c4)nccn3c2=O)cc1,14.33,-3.37
